In PubChem BioAssay:
Results filed as inconclusive are left out. Active and inactive are the calls of the source.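 How the source made its calls, unless noted: active means viability loss from added drug above about 55%, and viability with drug at most 40%, in both replicates (limit read from the data, passing the limit was not always enough); inconclusive means both conditions met in only one replicate; inactive means neither replicate meets both conditions.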

Columns and labels:
[1] = Her2 expression decrease, cell viability multiplex – SKBR3 breast tumor cells, AlphaScreen, ATP viability, primary screen (AID 461;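 active means Her2 level under about 52% in both replicate screens, with viability over 70% of control, limit read from the data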;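 on Her2 level: lower value means less Her2 protein in the cells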;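 on viability: percent of carrier control wells set as 100% viability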); settings: SKBR3 Her2 protein level, 18-24 h, measured here: SKBR3 viability, ATP luminescence, at 10 µM
[2] = target: Receptor tyrosine-protein kinase erbB-2 (Homo sapiens) (UniProt P04626); assay: as above; settings: 18-24 h, at 10 µM, stronger effect = lower value
[3] = reduced viability of SK-BR-3 breast cancer cells – cell-based, 24 h, human, pilot screen (AID 572;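 active means viability at or below 10% of carrier control in both of two separate runs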;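 further: compound exposure lasted between 18 and 24 h rather than exactly 24 h; 100% = carrier-treated control wells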); settings: SK-BR-3 viability, CellTiter-Glo luminescence, at 10 µM, stronger effect = lower value
[4] = HUVEC growth inhibition – cell-based, human, primary screen (AID 575;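 active means viability at or below 30% in both replicate assays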;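 further: 100% = median of untreated cell wells with 0.1% DMSO on each plate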); settings: HUVEC proliferation, CellTiter-Glo luminescence, 72 h; at 10 µM; stronger effect = lower value
[5] = H69AR cell proliferation blockers – human, duplicate replicates, primary screen (AID 580;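 active means viability at or under a set limit in both replicates, limit being median viability minus 3 SD, cut at about 48% in these data, passing the limit was not always enough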;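 further: 100% = mean luminescence of untreated wells and 0% = no signal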); settings: H69AR lung tumor cells viability, ATP luminescence, 72 h; at 10 µM; stronger effect = lower value
[6] = MRP1 drug-resistance reversers in H69AR cells – cell-based, doxorubicin co-treatment, pilot screen (AID 601); settings: CellTiter-Glo, 72 h, at 10 µM; for differential viability (reversal): stronger effect = higher value
[7] = yeast transport mutant growth inhibition pilot in 384-well plates, post-Golgi transport modulator project (AID 636; in the data active means inhibition above about 31%); settings: absorbance 615 nm, about 18 h, stronger effect = higher value
[8] = growth suppression of yeast trafficking mutant, preliminary HTS, modulators of trafficking downstream of Golgi apparatus project, 1536-format plate, OD 615 nm (AID 637; in the data active means inhibition above about 30%); settings: yeast transport mutant growth, absorbance 615 nm, 18 h; stronger effect = higher value
[9] = S. cerevisiae growth inhibition in permissive medium (OD615), pilot counter-assay for S. cerevisiae lifespan shortening project, permissive growth control (AID 705;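 active means growth inhibition above 25% in both replicates, a cutoff set 3 SD above the mean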); settings: OD615, 24 h, at 10 µM, stronger effect = higher value
[10] = S. cerevisiae growth inhibition in restrictive medium, OD615, pilot screen, restrictive growth control, yeast lifespan reduction project (AID 706;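 active means growth inhibition above a set limit, 3 SD over mean compound inhibition, in both replicates, cut at about 43% in these data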;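 further: modified DeaD lifespan yeast strain shifted to restrictive glucose medium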); settings: OD615, 48 h, at 10 µM, stronger effect = higher value
[11] = doxorubicin toxicity protection in MRP-1 cells – H69AR cells, CellTiter-Glo, duplicate, MRP-1 activator project, pilot screen (AID 807;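 active means viability increase at or above a cutoff of the median across tested compounds plus 3 SD, cut at about 8.5% in these data, passing the limit was not always enough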;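 further: compound pretreatment 18-22 h then 72 h combined with doxorubicin; 0% = doxorubicin alone and 100% = vehicle without doxorubicin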); settings: H69AR viability with doxorubicin, CellTiter-Glo luminescence; at 10 µM; stronger effect = higher value
[12] = viability of HCT116 without oncogenic beta-catenin – human colon tumor cells, pilot screen (AID 823;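 active means cell viability at or below a set limit in both duplicate runs, the limit being the all-compound median minus 4 SD, cut at about 23% in these data, passing the limit was not always enough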;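 further: 0% = wells killed by 20 µM Hyamine and 100% = untreated DMSO cell wells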); settings: HCT116 beta-catenin knockout viability, CellTiter-Glo, 60 h; at 10 µM; stronger effect = lower value
[13] = viability of PTEN-null HCT116 cells – cell-based, HCT116 clonal line, CellTiter-Glo, pilot screen (AID 824;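 active means viability at or below 27.92% in each of two runs, the all-compound median minus 4 SD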;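 further: 0% = 20 µM Hyamine control and 100% = vehicle cell control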); settings: HCT116 PTEN-deleted viability, 60 h, at 10 µM, stronger effect = lower value
[14] = RAM pathway blockade in budding yeast – dse1pr::URA3 reporter, 5-FOA selection, pilot screen (AID 869;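 active means inhibition over a set limit, the all-compound mean plus 3 SD, in both replicate runs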;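 further: 0% = DMSO wells with no growth and 100% = 10 µM 1-NA-PP1 with full growth; RAM network block rescues cells from 5-FOA so hits raise OD615 growth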); settings: S. cerevisiae dse1pr::URA3 5-FOA growth, OD615, 2 d; at 10 µM; stronger effect = higher value; strain carries analog-sensitive mutant Cbk1 kinase
[15] = RAM signaling pathway blockade in yeast – S. cerevisiae, Pdr1DBD-CYC8 efflux-inhibited sensitized strain, primary screen (AID 1298;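 active means RAM network inhibition above 8.4% in each of two replicates, 3 SD over the compound average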;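 further: 0% = DMSO untreated cells without growth and 100% = 10 µM 1-NA-PP1 full growth; higher means more yeast growth rescued from 5-FOA killing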); settings: S. cerevisiae cbk1-as DSE1-URA3 strain, 5-FOA growth OD615, 2 d; at 50 µM; stronger effect = higher value
[16] = H69AR cells + 2 uM doxorubicin, measured here: viability with 2 uM doxorubicin, stronger effect = lower value
[17] = H69AR cells, compound alone cytotoxicity

Receptor tyrosine-protein kinase erbB-2 (Homo sapiens), sequence (P04626 whole entry, looked up): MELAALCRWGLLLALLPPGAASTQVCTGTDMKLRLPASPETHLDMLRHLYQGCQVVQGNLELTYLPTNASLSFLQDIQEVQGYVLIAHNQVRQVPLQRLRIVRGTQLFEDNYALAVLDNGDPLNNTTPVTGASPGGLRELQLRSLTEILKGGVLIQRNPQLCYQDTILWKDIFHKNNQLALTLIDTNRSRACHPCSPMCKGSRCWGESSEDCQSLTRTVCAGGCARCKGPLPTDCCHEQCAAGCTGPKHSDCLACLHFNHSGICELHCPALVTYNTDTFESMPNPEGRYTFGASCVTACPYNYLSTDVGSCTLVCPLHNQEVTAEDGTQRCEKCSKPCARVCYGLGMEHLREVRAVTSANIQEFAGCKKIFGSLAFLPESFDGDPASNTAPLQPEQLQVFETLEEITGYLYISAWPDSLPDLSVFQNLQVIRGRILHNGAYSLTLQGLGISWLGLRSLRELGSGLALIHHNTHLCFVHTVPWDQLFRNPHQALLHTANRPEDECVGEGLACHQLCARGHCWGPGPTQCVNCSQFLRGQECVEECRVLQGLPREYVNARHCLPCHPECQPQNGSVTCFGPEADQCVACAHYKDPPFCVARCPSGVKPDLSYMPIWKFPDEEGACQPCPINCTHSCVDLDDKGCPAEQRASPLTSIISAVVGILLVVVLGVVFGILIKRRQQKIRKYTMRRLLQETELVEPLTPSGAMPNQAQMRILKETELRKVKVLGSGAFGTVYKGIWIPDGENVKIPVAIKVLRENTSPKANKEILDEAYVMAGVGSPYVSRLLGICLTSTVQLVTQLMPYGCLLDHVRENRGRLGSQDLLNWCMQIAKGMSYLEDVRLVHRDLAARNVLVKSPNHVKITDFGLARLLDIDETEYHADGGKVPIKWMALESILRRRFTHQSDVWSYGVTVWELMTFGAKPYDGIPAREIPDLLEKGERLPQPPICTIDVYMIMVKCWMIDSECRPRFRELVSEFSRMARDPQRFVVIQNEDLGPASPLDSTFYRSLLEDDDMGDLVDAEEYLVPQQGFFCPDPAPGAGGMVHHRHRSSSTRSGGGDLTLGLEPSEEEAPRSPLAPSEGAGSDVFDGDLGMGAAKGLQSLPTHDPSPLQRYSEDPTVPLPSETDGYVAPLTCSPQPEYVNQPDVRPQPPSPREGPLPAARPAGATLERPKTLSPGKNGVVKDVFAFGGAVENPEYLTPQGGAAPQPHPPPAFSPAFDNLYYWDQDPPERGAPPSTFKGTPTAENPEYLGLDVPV

Structure (SMILES)	viability [1]	Her2 level [2]	viability [3]	viability [4]	viability [5]	differential viability (reversal) ([6]; H69AR cells + 2 uM doxorubicin)	viability [6, 16]	viability [6, 17]	inhibition [7]	inhibition [8]	growth inhibition [9]	growth inhibition [10]	viability increase [11]	viability [12]	viability [13]	inhibition [14]	RAM network inhibition [15]
COc1ccc(-c2nc(C)c(C(C)=O)n2O)cc1OC	89%	112% (inactive)	89% (inactive)	91% (inactive)	94.9% (inactive)	9.6% (inactive)	85.3%	94.9%	-2.05% (inactive)	-8.33% (inactive)	-5.41% (inactive)	6.06% (inactive)	-1.91% (inactive)	96.5% (inactive)	90.1% (inactive)	1.42% (inactive)	2.4% (inactive)
CCOC(=O)c1sc2nc(NC(=O)COc3ccccc3)sc2c1C	78.5%	123% (inactive)	78.5% (inactive)	74.1% (inactive)	69.4% (inactive)	-10% (inactive)	79.5%	69.4%	3.72% (inactive)	-0.33% (inactive)	-2.58% (inactive)	-19.8% (inactive)	1.51% (inactive)	109% (inactive)	98.4% (inactive)	2.67% (inactive)	0.88% (inactive)
CCCC(=O)Nc1cc(C)c2c(=O)oc3ccccc3c2n1	87%	94.5% (inactive)	87% (inactive)	63.6% (inactive)	77.6% (inactive)	-20.4% (inactive)	98%	77.6%	-0.4% (inactive)	0.33% (inactive)	-11.5% (inactive)	3.23% (inactive)	-4.74% (inactive)	82.5% (inactive)	86.1% (inactive)	1.65% (inactive)	8.68% (inactive)
CCCCn1c(CN2CCN(c3ccc(F)cc3)CC2)nc2c1c(=O)n(C)c(=O)n2C	98%	93% (inactive)	98% (inactive)	66.9% (inactive)	95.5% (inactive)	-3.86% (inactive)	99.3%	95.5%	-3.33% (inactive)	-5.74% (inactive)	-8.42% (inactive)	-1.05% (inactive)	-0.4% (inactive)	80.3% (inactive)	85.8% (inactive)	1.07% (inactive)	3.49% (inactive)
O=C(Nn1cnnc1)C1Cc2ccccc2CN1S(=O)(=O)c1ccc(F)cc1 (stereo not given)	112%	97% (inactive)	112% (inactive)	90.4% (inactive)	97.2% (inactive)	-1.64% (inactive)	98.8%	97.2%	-5.95% (inactive)	4.75% (inactive)	-1.04% (inactive)	5.43% (inactive)	0.15% (inactive)	101% (inactive)	102% (inactive)	0.38% (inactive)	4.84% (inactive)
CCCCN(CCCC)CCn1cnc2c([nH]c3ccc(OC)cc32)c1=O	76%	90.5% (inactive)	76% (inactive)	121% (inactive)	80.2% (inactive)	-12.8% (inactive)	92.9%	80.2%	-1.67% (inactive)	2.17% (inactive)	-6.29% (inactive)	3.9% (inactive)	-3.78% (inactive)	82.8% (inactive)	86.2% (inactive)	0.545% (inactive)	2.03% (inactive)
CCC(C)NC(=O)c1cc(CC(C)C)on1 (stereo not given)	84%	111% (inactive)	84% (inactive)	95.5% (inactive)	83.6% (inactive)	-11.1% (inactive)	94.7%	83.6%	-0.26% (inactive)	18.3% (inactive)	-2.93% (inactive)	-0.685% (inactive)	1.13% (inactive)	102% (inactive)	103% (inactive)	-0.07% (inactive)	2.69% (inactive)
CC1=C(C(=O)OC2CCCC2)C(c2ccc(C)o2)C2=C(CC(c3cccs3)CC2=O)N1 (stereo not given)	148%	108% (inactive)	148% (inactive)	75.1% (inactive)	74.8% (inactive)	13.3% (inactive)	61.5%	74.8%	-1.17% (inactive)	-11% (inactive)	-3.79% (inactive)	-19.9% (inactive)	-4.36% (inactive)	46.3% (inactive)	58.9% (inactive)	1.68% (inactive)	2.7% (inactive)
CC(Sc1nc(-c2ccccc2)cc(C(F)(F)F)n1)C(=O)N1CCCC1 (stereo not given)	84.5%	94.5% (inactive)	84.5% (inactive)	89.7% (inactive)	88.8% (inactive)	-8.49% (inactive)	97.3%	88.8%	-4.13% (inactive)	-3.61% (inactive)	-2% (inactive)	-21.7% (inactive)	-2.25% (inactive)	89.2% (inactive)	84% (inactive)	0.895% (inactive)	1% (inactive)
COc1ccc(C(=O)CN2C3=NCCCN3c3ccccc32)cc1OC	89%	109% (inactive)	89% (inactive)	81.3% (inactive)	82.4% (inactive)	5.29% (inactive)	77.1%	82.4%	-0.39% (inactive)	2.5% (inactive)	-6.53% (inactive)	-6.88% (inactive)	-2.15% (inactive)	56.2% (inactive)	64.7% (inactive)	1% (inactive)	2.03% (inactive)
COc1ccc(OC)c(C(=O)c2ccc(C(=O)O)cc2)c1	120%	107% (inactive)	120% (inactive)	87.2% (inactive)	103% (inactive)	6.11% (inactive)	96.5%	103%	-3.73% (inactive)	1.94% (inactive)	-10.1% (inactive)	-16.1% (inactive)	0.88% (inactive)	105% (inactive)	103% (inactive)	1.67% (inactive)	0.12% (inactive)
CCOc1ccc(S(=O)(=O)N2CCN(c3ccc(C)cc3C)CC2)cc1	98.5%	114% (inactive)	98.5% (inactive)	90.1% (inactive)	90.1% (inactive)	-14.9% (inactive)	105%	90.1%	-5.07% (inactive)	-4.67% (inactive)	7.69% (inactive)	5.65% (inactive)	-0.07% (inactive)	65.6% (inactive)	83.5% (inactive)	2.64% (inactive)	6.67% (inactive)
COc1cccc(C2=NOC(C(=O)N3CCN(c4ccccc4)CC3)C2)c1OC (stereo not given)	104%	97.5% (inactive)	104% (inactive)	95.9% (inactive)	86.5% (inactive)	-12% (inactive)	98.5%	86.5%	-6.13% (inactive)	0% (inactive)	-7.02% (inactive)	-5.35% (inactive)	2.2% (inactive)	93.6% (inactive)	96.5% (inactive)	-0.58% (inactive)	1% (inactive)
Cn1c(=O)c2c(nc3sccn32)n(C)c1=O	106%	109% (inactive)	106% (inactive)	112% (inactive)	87.7% (inactive)	-1.71% (inactive)	89.4%	87.7%	-3.51% (inactive)	-4.1% (inactive)	-7.3% (inactive)	-10.3% (inactive)	-1.33% (inactive)	101% (inactive)	99.4% (inactive)	1.48% (inactive)	2.73% (inactive)
Cc1cc2nc(-c3ccco3)cc(C(F)(F)F)n2n1	93.5%	90% (inactive)	93.5% (inactive)	102% (inactive)	93.3% (inactive)	6.71% (inactive)	86.6%	93.3%	1.28% (inactive)	8.17% (inactive)	-17.4% (inactive)	-8.99% (inactive)	1.14% (inactive)	105% (inactive)	105% (inactive)	1.89% (inactive)	2.83% (inactive)
CCCOC(=O)C1C2C=CC3(CN(c4cccc(Cl)c4)C(=O)C13)O2 (stereo not given)	102%	85% (inactive)	102% (inactive)	90.4% (inactive)	83% (inactive)	-10.8% (inactive)	93.8%	83%	-2.93% (inactive)	-0.16% (inactive)	-4.19% (inactive)	-9.97% (inactive)	-2.05% (inactive)	101% (inactive)	97.4% (inactive)	-0.245% (inactive)	3.71% (inactive)
O=C(O)C1CCCN(S(=O)(=O)c2ccc(Cl)s2)C1 (stereo not given)	91%	124% (inactive)	91% (inactive)	102% (inactive)	93.1% (inactive)	4.47% (inactive)	88.6%	93.1%	-4.8% (inactive)	0.5% (inactive)	-4.79% (inactive)	7.83% (inactive)	0.34% (inactive)	100% (inactive)	102% (inactive)	2.21% (inactive)	0.99% (inactive)
COc1ccccc1CNC(=O)CCn1c(=O)[nH]c2ccsc2c1=O	97.5%	102% (inactive)	97.5% (inactive)	114% (inactive)	93.9% (inactive)	4.96% (inactive)	88.9%	93.9%	-7.97% (inactive)	2.17% (inactive)	-21% (inactive)	-14.4% (inactive)	-0.23% (inactive)	101% (inactive)	99.4% (inactive)	1.01% (inactive)	4.41% (inactive)
Cc1nc2c(-c3ccc(F)cc3)c(C)nn2c(C)c1CCC(=O)NC(C)CCc1ccco1 (stereo not given)	102%	59% (inactive)	102% (inactive)	63.1% (inactive)	91.2% (inactive)	10.4% (inactive)	80.9%	91.2%	-0.64% (inactive)	7.83% (inactive)	2.17% (inactive)	-4.76% (inactive)	-1.56% (inactive)	75% (inactive)	82.3% (inactive)	0.865% (inactive)	1.03% (inactive)
COc1cc(C2N3CC4(C)CN2CC(C)(C3)C4)ccc1O (stereo not given)	94%	123% (inactive)	94% (inactive)	105% (inactive)	104% (inactive)	11.5% (inactive)	92.3%	104%	-0.51% (inactive)	-2% (inactive)	-5.33% (inactive)	1.65% (inactive)	0.39% (inactive)	104% (inactive)	98% (inactive)	1.72% (inactive)	0.39% (inactive)
